The source of these data is article PMC4336329 (PLoS ONE, 2015).

In all, about 310,000 compounds went through this assay and about 14,000 (4.5%) showed an effect of 50% or more. Effects have a minus sign here. This excerpt belongs to a sample that is enriched for strong results.
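Also: peak tail current of the secondary pulse compared with the same well before compound.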

The target of this assay is human ether-à-go-go-related gene (hERG) potassium channel (human, UniProt Q12809). The assay can be described thus: primary screen, population patch clamp on CHO cells stably expressing hERG; higher = less effect of the substance.
Chain of human ether-à-go-go-related gene (hERG) potassium channel (Q12809 whole entry, looked up): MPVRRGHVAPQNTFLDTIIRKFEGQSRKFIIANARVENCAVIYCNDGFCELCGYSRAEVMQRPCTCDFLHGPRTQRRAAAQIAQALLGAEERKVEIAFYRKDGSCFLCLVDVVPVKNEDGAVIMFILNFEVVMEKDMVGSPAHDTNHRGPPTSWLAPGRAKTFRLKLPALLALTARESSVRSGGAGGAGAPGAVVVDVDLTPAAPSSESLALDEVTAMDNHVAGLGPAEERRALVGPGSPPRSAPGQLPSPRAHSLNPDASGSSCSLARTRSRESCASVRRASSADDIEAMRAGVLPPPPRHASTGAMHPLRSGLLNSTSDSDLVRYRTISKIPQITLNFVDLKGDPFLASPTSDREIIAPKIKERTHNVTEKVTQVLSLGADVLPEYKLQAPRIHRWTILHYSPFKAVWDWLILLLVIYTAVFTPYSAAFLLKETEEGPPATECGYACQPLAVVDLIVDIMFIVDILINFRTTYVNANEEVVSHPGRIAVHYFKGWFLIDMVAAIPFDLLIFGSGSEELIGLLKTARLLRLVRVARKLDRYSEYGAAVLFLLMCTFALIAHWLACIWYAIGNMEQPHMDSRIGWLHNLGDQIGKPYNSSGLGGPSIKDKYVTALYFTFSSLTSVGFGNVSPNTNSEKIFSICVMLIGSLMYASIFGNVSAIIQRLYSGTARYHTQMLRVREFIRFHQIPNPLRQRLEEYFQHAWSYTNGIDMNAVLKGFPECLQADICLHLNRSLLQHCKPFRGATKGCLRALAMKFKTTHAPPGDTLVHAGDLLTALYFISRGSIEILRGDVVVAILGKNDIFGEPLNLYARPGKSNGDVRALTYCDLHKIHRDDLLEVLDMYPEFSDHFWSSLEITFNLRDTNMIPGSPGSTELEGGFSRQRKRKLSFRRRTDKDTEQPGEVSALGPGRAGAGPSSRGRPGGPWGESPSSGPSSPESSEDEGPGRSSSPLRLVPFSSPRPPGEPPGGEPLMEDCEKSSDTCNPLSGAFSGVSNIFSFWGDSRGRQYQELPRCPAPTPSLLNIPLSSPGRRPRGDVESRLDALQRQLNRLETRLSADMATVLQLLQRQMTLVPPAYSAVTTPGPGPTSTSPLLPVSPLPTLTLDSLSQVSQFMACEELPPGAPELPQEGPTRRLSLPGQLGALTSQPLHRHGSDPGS
On to `O=C(COc1ccc(Cl)cc1)NNC(=O)CSc1nncs1`, for which the “hERG current change (%, negative = inhibition) at 10uM” value is recorded as 8.43%. For `O=C(CC1NCCNC1=O)Nc1ccc(Oc2ccccc2)cc1` (stereo not shown) the value was 25.6%.

Consider `O=C(NCCc1nc2ccccc2[nH]1)/C(=C/c1ccc2c(c1)OCO2)NC(=O)c1ccc(Cl)cc1Cl`, for which the “hERG current change (%, negative = inhibition) at 10uM” value was -76.3%. For `CC1=C(C)CC(C(=O)NCCc2ccccc2)C(C(=O)O)C1` (stereo not shown) the value was -10.8%. For `CN1CCC(=O)N([C@H](CO)Cc2ccccc2)CC1`, the “hERG current change (%, negative = inhibition) at 10uM” value is listed as 12%. Then `CN(C)CCNc1oc(-c2ccccc2Cl)nc1S(=O)(=O)c1ccccc1`, with -35.7%; and `CCN(CC)c1ccc(C=C2C(=O)OC3(CCCCC3)OC2=O)cc1`, with 7.76%. For `Cc1ccnc2nc(C(=O)OCC(=O)Nc3ccc4c(c3)OC(F)(F)O4)nn12` the value was -49.1%; for `COc1cccc(CN2CCN(CCCc3ccccc3)C(CCO)C2)c1O` (stereo not shown), -72.4%. In the case of `CCOC(=O)N1CCN(Cc2nc(N)nc(Nc3ccccc3C)n2)CC1`, the “hERG current change (%, negative = inhibition) at 10uM” value is reported as -14.9%.

In the case of `O=C(CSc1ccc2nnc(-c3ccc(F)cc3)n2n1)N1CCCc2ccccc21`, the “hERG current change (%, negative = inhibition) at 10uM” value is -16%. Take `CCC(=O)OC1(C)C(=O)C=C2C=C(CCCCNC(=O)OC(C)(C)C)OC=C2C1=O` (stereo not shown): the “hERG current change (%, negative = inhibition) at 10uM” value is recorded as 6.58%.

As to `COc1ccc(CN2CCN(Cc3cc4ccccc4o3)CC2CCO)c(F)c1` (stereo not shown), the “hERG current change (%, negative = inhibition) at 10uM” value is -60.9%. Then `Cc1c(N=N/C(C(=O)Nc2ccccc2)=C(/O)c2ccccc2)c(=O)n(-c2ccccc2)n1C`, with 8.85%. On to `CC(C)(C)NC(=O)CN1C(=O)/C(=C/c2ccccc2)SC1=S`, for which the “hERG current change (%, negative = inhibition) at 10uM” value is 10%. `COc1cccc(OCC(O)CN2CCN(CCO)CC2)c1.Cl` (stereo not shown): the “hERG current change (%, negative = inhibition) at 10uM” value is given as 15.7%. For `COC(=O)N(NC(=O)C(O)(c1ccccc1)c1ccccc1)c1ccccc1` the value was 9.59%; for `O=C(NC1CCCCC1)C(c1ccc(F)cc1)N(C(=O)c1csnn1)C1CCCC1` (stereo not shown), -7.88%. Then `COc1cccc(Nc2cc(C)nc3ccccc23)c1`, with -73.1%.

Turning to `Cc1ccc(CN2CCN(c3cccc4[nH]ccc34)CC2)cc1`, the “hERG current change (%, negative = inhibition) at 10uM” value is reported as -60.4%.

For `COc1ccc(S(=O)(=O)N2CCCCC2)cc1NC(=O)c1ccc([N+](=O)[O-])o1`, the “hERG current change (%, negative = inhibition) at 10uM” value is recorded as -2.81%. Then `COc1ccc(OCC(O)CN(C)C(=O)/C=C/c2cccc([N+](=O)[O-])c2)cc1` (stereo not shown), with -80.5%; and `Cc1cccc(NC(=O)CN2CCN(C(=O)COc3cccc(Br)c3)CC2)c1C`, with -70.4%; and `CC(C)CNC(=O)CC(=O)NN=C1CCCC1`, with 19.5%. Then `CCc1cccc(CC)c1NC(=O)COc1ccccc1C(=O)c1cc(C#N)c(=O)n(C2CCCCC2)c1`, with 14.4%.

For the molecule `COc1ccc(-c2cn(CC3CCCCC3)nn2)cc1`, the “hERG current change (%, negative = inhibition) at 10uM” value stood at 15.3%. For `COc1ccc(-n2c(-c3ccccc3)c[n+]3c2CCC3)cc1.[Br-]` the value was -20.5%; for `CC(C)(C)n1nnnc1SCC(=O)Nc1nn(-c2ccccc2)nc1C(N)=O`, 9.33%; for `CCC(C)NC(=O)C(=O)NCc1ccccn1` (stereo not shown), 14.6%. For `COc1ccc(CCN2C(=O)C(Oc3ccccc3C)C2c2ccc3c(c2)OCO3)cc1` (stereo not shown) the value was -42.3%; for `COc1ccc(C(=O)NC2CCc3ccccc32)cc1OC1CCN(C(C)=O)CC1` (stereo not shown), -0.012%; for `N#CCc1ccccc1C(=O)OCC(=O)N(Cc1ccccc1)Cc1ccccc1`, -52.1%. For `CCOCCn1c(=O)c2c(nc3n2CC(C)CN3CCc2ccccc2)n(C)c1=O` (stereo not shown) the value was -71.5%.

For the molecule `COc1cccc(CC2(CO)CCCN(Cc3c(C)cc(C)cc3-n3cccn3)C2)c1` (stereo not shown), the “hERG current change (%, negative = inhibition) at 10uM” value is reported as -84.4%. Then `COc1ccccc1NC(=O)COC(=O)c1cc([N+](=O)[O-])ccc1N1CCCC1`, with -0.76%; and `Cc1ccccc1SCC(=O)OCC(=O)Nc1ccc(N(C)C)cc1`, with 10.4%; and `CCN(CC(=O)Nc1c(F)cccc1F)C(=O)C1CCCN(C(=O)c2ccc(Cl)cc2)C1` (stereo not shown), with -31.5%.

With `COc1ccc(NC(=O)CN2CCN(S(=O)(=O)c3ccc(Cl)cc3)CC2)cc1`, the “hERG current change (%, negative = inhibition) at 10uM” value is listed as -79.7%.

In the case of `O=S(=O)(/N=C(/Nc1ccccc1F)c1ccccc1)c1ccccc1`, the “hERG current change (%, negative = inhibition) at 10uM” value is given as 4.57%.

On to `COc1ccc(OCC(=O)Nc2ccc3c(c2)nc(CCN2CCN(C)CC2)n3C)cc1`, for which the “hERG current change (%, negative = inhibition) at 10uM” value worked out at -8.47%.

On to `COc1ccc(OCC(O)CNCCNc2nccc(C(F)(F)F)n2)cc1` (stereo not shown), for which the “hERG current change (%, negative = inhibition) at 10uM” value worked out at -23.3%. Then `O=C(NCCc1nc2ccccc2[nH]1)/C(=C/c1ccc2c(c1)OCO2)NC(=O)c1ccccc1`, with -71.1%; and `Cc1sc2ncnc(Nc3ccccc3)c2c1C`, with 2.79%; and `CN1CCN(CCCNC(=O)c2ccc(CSCc3cccc(Cl)c3)o2)CC1`, with -40.2%. For `CCCN(CCC)S(=O)(=O)c1cc(Br)cc2c1N(C(=O)CC)CC2` the value was -2.75%; for `COc1ccccc1C(=O)Nc1ccnn1C1CCN(C/C=C/c2ccc(F)cc2)CC1`, -76.6%.

`O=C(CN1CCN(S(=O)(=O)c2ccccc2)CC1)Nc1ccc(Cl)c(Cl)c1`: the “hERG current change (%, negative = inhibition) at 10uM” value is -16%.

For the molecule `Cc1ccc(N2CCN(C(=O)c3ccccc3)CC2)c(C)c1`, the “hERG current change (%, negative = inhibition) at 10uM” value is reported as -18.4%. For `CCC1=C(c2ccc(C)cc2)S(=O)(=O)N=C1N1CCC(C(=O)NCCCN2CCCCC2)CC1` the value was 20.5%. As to `CCn1cc(C(=O)NC(=S)Nc2ccccc2Br)cn1`, the “hERG current change (%, negative = inhibition) at 10uM” value was 3.21%. Consider `Cc1c(C)n(CCCN(C)C)c2ncnc(NCc3ccccc3)c12`, for which the “hERG current change (%, negative = inhibition) at 10uM” value is -13.9%. For `Cc1c(NC(=O)CSc2ncnc3c2cnn3-c2ccccc2)c(=O)n(-c2ccccc2)n1C` the value was -64.1%; for `Cl.Clc1c(OCCCn2ccnc2)ccc2ccccc12`, -31.9%; for `Cc1nc(C(=O)NNC(=O)c2ccc(Cl)cc2)c(C(F)(F)F)o1`, 7.36%. For `C[C@@H]1C(=O)O[C@H]2[C@H](O)[C@@]34[C@H]5C[C@@H](C(C)(C)C)[C@]36[C@@H](OC(=O)[C@@H]6O)O[C@@]4(C(=O)O5)[C@@]12O` the value was 21.2%; for `CC(=O)N[C@H]1C(O)O[C@H](CO)[C@@H](O)[C@@H]1O` (stereo partly shown), 9.71%; for `O=C(OCC(O)CN1CCCCC1)C12CC3CC(CC(C3)C1)C2` (stereo not shown), -16.3%. For the molecule `O=C(N/C(=C\c1cccc([N+](=O)[O-])c1)C(=O)N1CCCCC1)c1cccs1`, the “hERG current change (%, negative = inhibition) at 10uM” value was found to be 7.93%.

Take `CC(=O)Nc1cccc(C(=O)OCc2csc(CC(=O)Nc3ccccc3C)n2)c1`: the “hERG current change (%, negative = inhibition) at 10uM” value is reported as -14%. For `O=C(CN(CCc1ccccc1)S(=O)(=O)c1ccc(Cl)cc1)N/N=C/c1ccccc1C(=O)O` the value was 14.6%; for `CN(CC(=O)NCc1cccnc1)S(=O)(=O)c1ccc(F)cc1`, 21.3%.

As for `Cc1ccc(-n2cc(-c3ccc([N+](=O)[O-])cc3)[nH]c2=S)c(C)c1`, the “hERG current change (%, negative = inhibition) at 10uM” value is on record as -51.3%. Then `O=C(NCN1C(=O)C2C3C=CC(C3)C2C1=O)OC1CCCCC1` (stereo not shown), with 4.17%; and `Cc1ccc(NC(=O)Nc2sc(=S)n(C)c2C)cc1`, with 15.4%; and `O=[N+]([O-])C(C1CCS(=O)(=O)C1)C1CCS(=O)(=O)C1` (stereo not shown), with 11.9%. Then `CCCN(CCC)C1=CC(=[N+]2CCCC2)CC(C)(C)C1.[I-]`, with -72.4%; and `CCC(C)[C@H](NC(=O)N1CC(=O)Nc2ccccc21)C(=O)N1CCC[C@@H]1C(=O)O` (stereo partly shown), with 13.5%.
